Results: PubChem BioAssay (Tox21)
Results filed as inconclusive are left out. The source made the active and inactive calls. Unless noted, the call rests on the fitted dose curve; in most records, active means well fitted curve in the direction sought with a large enough effect in the repeat runs; inconclusive means weak or mixed curves; inactive means no such curve, though single readings can be large; an effect the other way counts as inactive or inconclusive.

Legend:
[1] = qHTS assay for small molecule agonists of the p53 signaling pathway (AID 651631; calls by dose curve; further: nearly all actives have a fitted effect of over 15% in size)
Outline: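 Agonist mode screen using a stably integrated beta-lactamase gene under p53 response elements in HCT-116 cells. Compound exposure lasts 16 h at 37 °C; fluorescence intensity is measured following 2 h FRET substrate loading.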

[2] = qHTS assay for small molecules that induce genotoxicity in human embryonic kidney cells expressing luciferase-tagged ATAD5 (AID 651632); further: nearly all actives have a fitted effect of over 15% in size
Outline: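 HEK293T cells carrying a luciferase reporter tagged to ATAD5 were exposed to compound or DMSO vehicle for 16 hr at 37C, 5% CO2. Amplite was added, and after 30 min at room temperature luciferase activity was read as a marker of ATAD5 induction.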

[3] = qHTS assay for small molecule agonists of the p53 signaling pathway - cell viability (AID 651633; calls by dose curve;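 further: p53RE-bla HCT reporter cells with a stable beta-lactamase p53 reporter; series mostly up to about 83 µM; nearly all actives have a fitted effect of over 30% in size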)
Outline: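 p53RE-bla cells, seeded at 4,000 per well and rested 5 h at 37 C/5% CO2, received compounds in DMSO for 16 h at 37 C. CellTiter-Glo was then added, and luminescence was read after 30 min at room temperature to gauge cytotoxicity.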

[4] = qHTS assay for small molecules that induce genotoxicity in human embryonic kidney cells expressing luciferase-tagged ATAD5 - cell viability (AID 651634; calls by dose curve; further: nearly all actives have a fitted effect of over 25% in size)
Outline: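 HEK293T cells expressing luciferase-tagged ATAD5 were exposed to compound or DMSO for 15.5 hr at 37C, 5% CO2. Viability was then read as live-cell protease activity by CellTiter-Fluor fluorescence after 30 min at 37C.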

[5] = qHTS assay to test for compound auto fluorescence at 590 nm (red) in HepG2 cells (AID 720674)
Outline: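 Compound auto-fluorescence is scored relative to Rose Bengal sodium, measured at 540/590 nm in live HepG2 cultures after 1 hr compound contact (37 C, 5% CO2).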

[6] = qHTS assay to test for compound auto fluorescence at 535 nm (green) in HepG2 cells (AID 720675)
[7] = qHTS assay to test for compound auto fluorescence at 590 nm (red) in HEK293 cells (AID 720679)
Outline: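 Each well held 2,000 HEK293 cells in medium containing 10% dialyzed FBS. Following 4-5 hr attachment at 37C, 23 nL test compound or DMSO was added; plates sat overnight, and red fluorescence (540/590nm) was recorded.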

[8] = qHTS assay to test for compound auto fluorescence at 535 nm (green) in HEK293 cells (AID 720680)
[9] = qHTS assay to test for compound auto fluorescence at 460 nm (blue) in HEK293 cell free culture (AID 720681)
Outline: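 Test compounds were pinned into cell-free culture medium (DMEM with 10% FBS) and fluorescence was read directly at Ex/Em 405/460 nm. Signals were expressed as fluorescence equivalents of triamterene, with DMSO vehicle as control.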

[10] = qHTS assay to test for compound auto fluorescence at 535 nm (green) in HEK293 cell free culture (AID 720682)
Outline: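 No cells present: wells hold DMEM supplemented with 10% FBS, into which compound or vehicle is pinned. Green emission is then recorded (485 nm excitation, 535 nm emission) and scaled to fluorescein.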

[11] = qHTS assay to test for compound auto fluorescence at 590 nm (red) in HEK293 cell free culture (AID 720683)
Outline: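 Tox21 10K library compounds were pinned into cell-free DMEM with 10% FBS and fluorescence was read at excitation 540 nm. Activity is expressed as Rose Bengal sodium equivalency.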

[12] = qHTS assay to test for compound auto fluorescence at 460 nm (blue) in HepG2 cell free culture (AID 720685)
Outline: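 Compound (23 nL) or DMSO pinned into cell-free MEM with 10% FBS; blue fluorescence read at 405/460 nm excitation/emission, expressed as auto-fluorescence equivalency to triamterene.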

[13] = qHTS assay to test for compound auto fluorescence at 535 nm (green) in HepG2 cell free culture (AID 720686)
[14] = qHTS assay to test for compound auto fluorescence at 460 nm (blue) in HepG2 cells (AID 720687)
Outline: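 Cells (2,000/well in MEM with 10% FBS) attached overnight at 37 C, then were exposed to compound or DMSO for 1 hr at 37 C, 5% CO2. Fluorescence read at Ex/Em 405/460 nm, expressed as triamterene-equivalent signal.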

[15] = molecular target: Glucocorticoid receptor (Homo sapiens) (UniProt P04150); test: qHTS assay to identify small molecule agonists of the glucocorticoid receptor (GR) signaling pathway (AID 720691; active means well fitted activation curve with a large enough effect in the signal ratio in the repeat runs, not every such curve was filed as active; the % refers to the signal ratio)
Outline: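 GR-bla HeLa cells (beta-lactamase reporter under glucocorticoid response element) were plated 4 h at 37 C/5% CO2, given compounds in DMSO, and incubated 18 h at 37 C. LiveBLAzer B/G FRET substrate was added for 2 h at room temperature, then fluorescence intensity read.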

[16] = molecular target: Glucocorticoid receptor (Homo sapiens) (UniProt P04150); test: qHTS assay to identify small molecule antagonists of the glucocorticoid receptor (GR) signaling pathway (AID 720692; active means well fitted inhibition curve with a large enough effect in the signal ratio in the repeat runs, not every such curve was filed as active; the % refers to the signal ratio)
Outline: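 GR-bla HeLa cells (beta-lactamase reporter under glucocorticoid response element) were pre-plated 4 h at 37 C, treated with compounds plus 5 nM dexamethasone (final) for 18 h, then read by LiveBLAzer B/G FRET fluorescence after 2 h.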

[17] = qHTS assay for small molecule disruptors of the mitochondrial membrane potential - cell viability (AID 720634; calls by dose curve;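 further: human HepG2 liver cancer cells; series mostly up to about 83 µM; nearly all actives have a fitted effect of over 20% in size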)
Outline: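 HepG2 cells seeded overnight at 37 C, then exposed to compound or DMSO for 1 hr at 37 C, 5% CO2. m-MPI dye added, then CellTiter-Glo for 30 min at room temperature; viability read as ATP luminescence.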

[18] = qHTS assay to test for compound auto fluorescence at 460 nm (blue) in HEK293 cells (AID 720678)
Outline: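 Cells were seeded and left to adhere for 4-5 hr at 37C. Compounds were then pin-transferred. After an overnight incubation at 37C under 5% CO2, intrinsic fluorescence at 405/460 nm was measured and referenced to triamterene.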

[19] = qHTS assay to test for compound auto fluorescence at 590 nm (red) in HepG2 cell free culture (AID 720684)
Outline: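 Measured in medium alone (MEM containing 10% FBS) following pintool addition of compound; emission at 590 nm with 540 nm excitation, referenced to Rose Bengal sodium.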

[20] = qHTS assay for small molecule disruptors of the mitochondrial membrane potential (AID 720635)
Outline: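 HepG2 cells (2,000/well) attached overnight at 37C, then took compound for 1 hr at 37C, 5% CO2. Mito-MPS dye was added for 30 min; fluorescence was read at 490/535 nm (monomers) and 540/590 nm (aggregates).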
On the % scale 0 is the no-effect control and ±100 the full control effect.

Chain of Glucocorticoid receptor (Homo sapiens) (P04150 whole entry, looked up): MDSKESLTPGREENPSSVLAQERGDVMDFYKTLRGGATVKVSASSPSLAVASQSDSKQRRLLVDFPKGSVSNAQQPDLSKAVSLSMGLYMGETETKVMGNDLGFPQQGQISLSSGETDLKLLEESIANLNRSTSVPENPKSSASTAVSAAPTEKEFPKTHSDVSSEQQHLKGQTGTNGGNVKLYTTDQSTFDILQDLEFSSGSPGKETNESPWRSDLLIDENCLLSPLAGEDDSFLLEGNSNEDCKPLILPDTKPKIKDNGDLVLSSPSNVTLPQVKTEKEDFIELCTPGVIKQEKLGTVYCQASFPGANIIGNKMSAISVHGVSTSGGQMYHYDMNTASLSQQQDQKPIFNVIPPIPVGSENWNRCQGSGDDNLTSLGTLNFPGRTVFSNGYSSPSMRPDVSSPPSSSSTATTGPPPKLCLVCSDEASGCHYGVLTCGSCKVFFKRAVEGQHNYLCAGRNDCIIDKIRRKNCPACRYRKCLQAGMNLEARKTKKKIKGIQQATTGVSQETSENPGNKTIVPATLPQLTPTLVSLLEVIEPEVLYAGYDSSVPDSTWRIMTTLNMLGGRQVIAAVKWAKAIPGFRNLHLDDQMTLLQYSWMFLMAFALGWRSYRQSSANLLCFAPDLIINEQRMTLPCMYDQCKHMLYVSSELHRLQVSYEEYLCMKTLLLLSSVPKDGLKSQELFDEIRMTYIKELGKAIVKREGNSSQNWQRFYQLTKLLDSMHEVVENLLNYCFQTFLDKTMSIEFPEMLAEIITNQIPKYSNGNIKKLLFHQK

CC(C)(C)NC(N)=O
inactive: outcome [1] | Potency [2] | outcome [3] | Potency [4] | outcome [5] | outcome [6] | outcome [7] | outcome [8] | outcome [9] | outcome [10] | outcome [11] | outcome [12] | outcome [13] | outcome [14] | Potency [15] | outcome [16]

CCOC(=O)[C@H](CCc1ccccc1)N[C@@H](C)C(=O)N1C(=O)N(C)C[C@H]1C(=O)O
inactive: outcome [1] | outcome [3] | Potency [4] | outcome [17] | outcome [5] | outcome [6] | outcome [18] | outcome [8] | outcome [9] | outcome [10] | outcome [11] | outcome [19] | outcome [12] | outcome [13] | outcome [14]

O=C(OCC1(COC(=O)c2cccnc2)CCCC(COC(=O)c2cccnc2)(COC(=O)c2cccnc2)C1O)c1cccnc1
inactive: outcome [1] | outcome [3] | Potency [4] | outcome [17] | Potency [20] | outcome [5] | outcome [6] | outcome [7] | outcome [8] | outcome [9] | outcome [10] | outcome [11] | outcome [12] | outcome [13] | outcome [14] | Potency [15] | outcome [16]

O=C(NCCc1c[nH]c2ccccc12)c1cccnc1
inactive: outcome [1] | outcome [3] | Potency [4] | outcome [17] | outcome [5] | outcome [6] | outcome [18] | outcome [8] | outcome [9] | outcome [11] | outcome [19] | outcome [12] | outcome [13] | outcome [14]

N[C@@H](COP(=O)(O)O)C(=O)O
inactive: Potency [2] | outcome [3] | Potency [4] | outcome [17] | Potency [20] | outcome [5] | outcome [6] | outcome [7] | outcome [8] | outcome [9] | outcome [11] | outcome [19] | outcome [12] | outcome [13] | outcome [14] | Potency [15] | outcome [16]

COc1cc(C(=S)N2CCOCC2)cc(OC)c1OC
inactive: outcome [1] | outcome [3] | Potency [4] | outcome [17] | outcome [5] | outcome [6] | outcome [7] | outcome [8] | outcome [9] | outcome [10] | outcome [11] | outcome [19] | outcome [12] | outcome [14] | outcome [16]

OCCC(F)(F)C(F)(F)C(F)(F)C(F)(F)C(F)(F)C(F)(F)C(F)(F)C(F)(F)F
inactive: Potency [2] | outcome [3] | Potency [4] | outcome [17] | outcome [5] | outcome [6] | outcome [18] | outcome [7] | outcome [8] | outcome [9] | outcome [10] | outcome [11] | outcome [19] | outcome [12] | outcome [13] | outcome [14]

CC1=C(C(=O)O)N2C(=O)[C@@H](NC(=O)[C@H](N)c3ccc(O)cc3)[C@H]2SC1
inactive: Potency [2] | outcome [3] | Potency [4] | outcome [17] | fluorescence, relative to Rose Bengal [5] 0.188% [at 18.6 µM] | fluorescence, % of fluorescein control [6] -0.0034% [at 18.6 µM] | fluorescence, % of triamterene [18] 0.187% [at 18.6 µM] | fluorescence, % of fluorescent control [7] -0.165% [at 18.6 µM] | fluorescence, % of fluorescein [8] 0.159% [at 18.6 µM] | activity change [10] 0.0539% [at 18.6 µM] | fluorescence, % of fluorescent control [11] -0.034% [at 18.6 µM] | fluorescence, % of Rose Bengal [19] -0.146% [at 18.6 µM] | fluorescence, % of fluorescent control [12] 0.197% [at 18.6 µM] | fluorescence, % of fluorescein control [13] 0.179% [at 18.6 µM] | fluorescence, % of fluorescent control [14] 0.189% [at 18.6 µM] | Potency [15] | outcome [16]

C[Si](C)=O
inactive: activation [2] 0.434% [at 8.08 µM] | activity change, negative = cytotoxicity [3] 15.5% [at 8.08 µM] | activity, negative = cytotoxicity [4] 11.6% [at 8.08 µM] | activity change, negative = cytotoxicity [17] 4.91% [at 8.08 µM] | fluorescence, relative to Rose Bengal [5] -0.082% [at 9.17 µM] | fluorescence, % of fluorescein control [6] 0.004% [at 9.17 µM] | fluorescence, % of triamterene [18] -0.115% [at 9.17 µM] | fluorescence, % of fluorescent control [7] -0.238% [at 9.17 µM] | fluorescence, % of fluorescein [8] 0.04% [at 9.17 µM] | fluorescence, % of fluorescent control [9] -0.225% [at 9.17 µM] | activity change [10] -0.0646% [at 9.17 µM] | fluorescence, % of fluorescent control [11] -0.414% [at 9.17 µM] | fluorescence, % of Rose Bengal [19] -0.0951% [at 9.17 µM] | fluorescence, % of fluorescent control [12] -0.0659% [at 9.17 µM] | fluorescence, % of fluorescein control [13] 0.113% [at 9.17 µM] | fluorescence, % of fluorescent control [14] -0.132% [at 9.17 µM] | activation [15] 1.09% [at 6.9 µM] | activity change, negative = inhibition [16] 3.35% [at 7.04 µM]

CC[C@H](C)C(=O)O[C@H]1C[C@H](O)C=C2C=C[C@H](C)[C@H](CC[C@@H](O)C[C@@H](O)CC(=O)O)[C@H]21
inactive: Potency [2] | outcome [3] | Potency [4] | outcome [17] | outcome [5] | outcome [6] | outcome [18] | outcome [7] | outcome [8] | outcome [10] | outcome [11] | outcome [19] | outcome [12] | outcome [13] | outcome [14] | Potency [15] | outcome [16]

CCNC(=O)C1CC(C)CCC1C(C)C (stereo unspecified)
inactive: Potency [2] | outcome [3] | Potency [4] | outcome [17] | outcome [5] | outcome [6] | outcome [18] | outcome [7] | outcome [8] | outcome [9] | outcome [11] | outcome [12] | outcome [13] | outcome [14] | outcome [16]

Cc1cccc(C)c1OCC(C)N (stereo unspecified)
inactive: outcome [1] | outcome [3] | Potency [4] | outcome [5] | outcome [6] | outcome [18] | outcome [7] | outcome [8] | outcome [9] | outcome [10] | outcome [11] | outcome [19] | outcome [12] | outcome [13] | outcome [14]

C=C(C)C(=O)OCCOP(=O)(O)OCCOC(=O)C(=C)C
inactive: Potency [2] | outcome [3] | Potency [4] | outcome [17] | outcome [5] | outcome [6] | outcome [18] | outcome [7] | outcome [8] | outcome [9] | outcome [10] | outcome [11] | outcome [19] | outcome [12] | outcome [13] | outcome [14] | Potency [15] | outcome [16]

CCOC(=O)CC(=O)c1ccccc1
inactive: Potency [2] | outcome [3] | Potency [4] | outcome [17] | outcome [5] | outcome [6] | outcome [18] | outcome [7] | outcome [8] | outcome [9] | outcome [10] | outcome [11] | outcome [19] | outcome [12] | outcome [14] | outcome [16]

CC(C)C(=O)OCCc1ccccc1
inactive: Potency [2] | outcome [3] | Potency [4] | outcome [17] | outcome [5] | outcome [6] | outcome [18] | outcome [7] | outcome [8] | outcome [9] | outcome [10] | outcome [11] | outcome [19] | outcome [12] | outcome [14]
